{"source": "PubChem BioAssay", "note": "Values without a mark were called inactive. How the calls were made is not given here.", "data": [{"target": "Pantothenate synthetase (Mycobacterium tuberculosis (strain ATCC 25618 / H37Rv)) (UniProt P9WIL5)", "sequence (P9WIL5 whole entry, looked up)": "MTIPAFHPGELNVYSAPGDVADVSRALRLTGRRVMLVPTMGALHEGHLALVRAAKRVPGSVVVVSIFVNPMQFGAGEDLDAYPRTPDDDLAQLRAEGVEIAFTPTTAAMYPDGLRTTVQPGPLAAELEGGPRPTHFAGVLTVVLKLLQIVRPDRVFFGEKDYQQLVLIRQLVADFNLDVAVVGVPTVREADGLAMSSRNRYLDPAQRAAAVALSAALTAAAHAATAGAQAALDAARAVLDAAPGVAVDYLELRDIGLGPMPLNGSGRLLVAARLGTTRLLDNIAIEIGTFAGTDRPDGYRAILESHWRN", "test": "Recombinant Mtb pantothenate synthetase (PanC) inhibitors, coupled enzyme, confirmatory (AID 375);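 further: 0% = full reaction with vehicle and 100% = no enzyme background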", "settings": "coupled enzyme assay; at 10 µM, active compounds read high", "units": {"inhibition": "%"}, "values": [{"compound": "CCS(=O)(=O)c1nc2ccccc2n1CC(=O)N1CCCCC1", "inhibition": 6}, {"compound": "CCCCNC(=O)c1nc2ncc(Br)cn2n1", "inhibition": 2}, {"compound": "CC1(C)Cc2c(c(N3CCOCC3)nc3sc(C#N)c(N)c23)CS1", "inhibition": 0}, {"compound": "CCCCNC(=O)c1c(C)cc(=O)oc1C", "inhibition": 9}, {"compound": "CCOC(=O)c1ccc(S(=O)(=O)Nc2cc(C(C)(C)C)no2)cc1", "inhibition": 2}, {"compound": "CCSc1nnc2c(n1)OC=Nc1ccc(Br)cc1-2", "inhibition": 2}, {"compound": "CCOC(=O)C1(c2ccccc2)NC(c2ccc(N(C)C)cc2)C2C(=O)N(C)C(=O)C21", "note": "(stereo not given)", "inhibition": 0}, {"compound": "Cc1cccc(C)c1OCc1nnc(SCC(=O)Nc2ccccc2F)o1", "inhibition": 0}, {"compound": "Cc1cc(C)n(-c2nc3sc4c(c3c3nnc(SC(C)C)n23)CC(C)(C)OC4)n1", "inhibition": 0}, {"compound": "COc1ccc(CNc2nc(SCC(=O)NCc3ccco3)nc3ccccc23)cc1", "inhibition": 10}, {"compound": "CCOCCCNC(=O)c1c[nH]c2ccc(S(=O)(=O)Nc3cccc(OC)c3)cc2c1=O", "inhibition": 0}, {"compound": "COc1ccc(CNc2oc(-c3ccccc3)nc2C#N)cc1", "inhibition": 5}, {"compound": "CCOC(=O)Cc1csc(NC(=O)CSc2nnc(C(C)C)n2CC)n1", "inhibition": 0}, {"compound": "CCN(CC(=O)Nc1ccc2c(c1)CCC2)Cc1nc2ccccc2c(=O)[nH]1", "inhibition": 4}, {"compound": "Cc1cc(C)nc(N2CCCC(C(=O)Nc3ccc4c(c3)OCO4)C2)n1", "note": "(stereo not given)", "inhibition": 0}, {"compound": "CC(=O)c1nnn(-c2nc(N3CCCC3)nc(N(c3ccccc3)c3ccccc3)n2)c1C", "inhibition": 0}, {"compound": "Cc1ccc(-c2cc(C(F)F)nc(N3CCC(C)CC3)n2)cc1", "inhibition": 6}, {"compound": "CCOC(=O)CN1C(=O)C(=O)c2cccc(C)c21", "inhibition": 0}, {"compound": "C1CCC2=NCCCN2CC1", "inhibition": 7}, {"compound": "O=C(CSc1nnc(-c2cccnc2)o1)OC1CCCCC1", "inhibition": 0}, {"compound": "CCCCCc1c(C)nc(SCC(=O)O)[nH]c1=O", "inhibition": 0}, {"compound": "CS(=O)(=O)N1CCN(C(=O)c2ccc(-c3ccccc3)cc2)CC1", "inhibition": 9}, {"compound": "NC(=O)CSc1nnc(-c2ccc(O)cc2)n1Cc1ccco1", "inhibition": 0}, {"compound": "Cc1sc2ncnc(SCC(=O)N3CCCC3)c2c1C", "inhibition": 0}, {"compound": "CCC(C)OC(=O)c1[nH]c2c(c1C)C(=O)CC(c1ccc(N(C)C)cc1)C2", "note": "(stereo not given)", "inhibition": 0}, {"compound": "COc1cccc(OCc2nnc(SCC(=O)OCc3ccccc3)o2)c1", "inhibition": 0}, {"compound": "CC(C)CC(=O)Nc1ccccc1-c1nnn(CC(=O)N2CCOCC2)n1", "inhibition": 0}, {"compound": "COCCn1nnnc1C(c1ccccc1OC)N1CCc2ccccc2C1", "note": "(stereo not given)", "inhibition": 0}, {"compound": "COc1ccc(CN2C(=O)C(O)(CC(=O)c3c(C)n[nH]c3C)c3ccccc32)cc1OC", "note": "(stereo not given)", "inhibition": 0}, {"compound": "CC(C)C[C@H](NC(=O)Nc1cccc(C(F)(F)F)c1)C(=O)O", "inhibition": 0}, {"compound": "CN(CC(O)COc1ccc(OCC(O)CN(C)C2CCCCC2)cc1)C1CCCCC1", "note": "(stereo not given)", "inhibition": 4}, {"compound": "CCOc1cc(C2C(C#N)=C(N)Oc3n[nH]c(CC)c32)ccc1OCCN1CCOCC1", "note": "(stereo not given)", "inhibition": 0}, {"compound": "CC1Cc2nc(SCC(=O)Nc3ccc4c(c3)OCO4)n(-c3ccc(F)cc3)c(=O)c2S1", "note": "(stereo not given)", "inhibition": 0}, {"compound": "O=C(C1CCCN(S(=O)(=O)c2cccc3nonc23)C1)N1CCC(Cc2ccccc2)CC1", "note": "(stereo not given)", "inhibition": 3}, {"compound": "CNC(=O)CSc1nnc(-c2cc(C)cc(C)c2)o1", "inhibition": 7}, {"compound": "O=C(C1CCCN(S(=O)(=O)c2cccnc2)C1)N1CCn2c1nc1ccccc12", "note": "(stereo not given)", "inhibition": 0}, {"compound": "CCOc1cc(-c2nc(-c3ccccc3OC)no2)cc(OCC)c1OCC", "inhibition": 12}, {"compound": "Nc1ncnc2c1ncn2[C@@H]1O[C@H](CO)[C@@H](O)[C@H]1O", "inhibition": 0}, {"compound": "COC(=O)Nc1sc2c(c1C(=O)N1CCOCC1)CCC(C)C2", "note": "(stereo not given)", "inhibition": 0}, {"compound": "O=C(Nc1ccc2[nH]c3c(c2c1)CCCC3)c1ccco1", "inhibition": 0}]}]}
